About 83,000 compounds went through this panel and 20% of them were active in at least one assay; those are over-represented in the sample as a whole.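 Step 1: grow cells in 96-well plates. Step 2: add test compound at a single concentration. Step 3: incubate 48 h. Step 4: record percent growth.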 A number with no mark means an inactive call. Calls of active or inactive are those of the source. How the source made its calls: active means growth percent below 10; inactive means the rest.

Experiment in all cases: NCI-60 one-dose screen, 48 h (100 = growth as untreated, 0 = no growth, -100 = all killed)
What all share (details): 10 µM unless noted

Test [1] deals with T-47D breast.
Test [2] deals with BT-549 breast.
Test [3] concerns MDA-MB-435 melanoma.
The subject of test [4] is SW-620 colon.
Test [5] has as its system MCF7 breast.
In test [6] the test system is HCT-116 colon.
In test [7] the test system is HCC-2998 colon.
For test [8], the system named is KM12 colon.

As to `O=C(N/N=C/c1c(Cl)cccc1Cl)c1cccnc1Nc1cccc(C(F)(F)F)c1`, the growth in test [1] was 15.7%; in test [2], 43%; in test [3], 36.2%; in test [4], 44.9%; in test [5] it was 23.2%; in test [6], 35.5%. For the same compound, the growth in test [7] is 72.2%; in test [8] it was 41.9%.
Turning to `O=S(=O)(Nc1ccc(Cl)c(C(F)(F)F)c1)c1ccc(-c2cnc(C3CC3)o2)cc1`, the growth was 12.8% in test [1]; 23.7% in test [2]; 2.82% (active) in test [3]; 22.4% in test [4]; 15.4% in test [5]; 10.1% in test [6]. Besides, the growth in test [7] was 25.1%; in test [8], 8.14% (active).
Take `CN(C)S(=O)(=O)c1cccc(C(=O)Nc2nc(-c3ccc(F)c(F)c3)cs2)c1`: the growth was 19.7% in test [1]; 52.5% in test [2]; 83.3% in test [3]; 93.9% in test [4]; 48.4% in test [5]; 57.6% in test [6]. For the same compound, in test [8], the growth was 97.4%.
Regarding `c1ccc2cc(C[n+]3ccn(CCCCCCCCCCn4cc[n+](Cc5ccc6ccccc6c5)c4)c3)ccc2c1`, the growth was -0.597% (active) in test [1]; -39.6% (active) in test [2]; 18.2% in test [3]; 23.2% in test [4]; 15.7% in test [5]; 13.3% in test [6]. For the same compound, the values for the growth in test [7] and in test [8] were 25.2% and -5.93% (active), respectively.
Take `CCN(CC)c1ccc(\C=N/N=C(N)/C(N)=N\N=C/c2ccc(N(CC)CC)cc2)cc1`: the growth was 104% in test [1]; 104% in test [2]; 101% in test [3]; 104% in test [4]; 106% in test [5]; 105% in test [6]. Further, the growth in test [7] is 114%; in test [8], 106%.
Consider `Cc1cc(S(=O)(=O)/N=C(\N)n2nc(C)c(C)c2C)c(SCc2ccccc2)cc1Cl`, for which the growth is 53% in test [1]; 112% in test [2]; 27% in test [3]; 75.4% in test [4]; 70.8% in test [5]; 62% in test [6]. Further, the values for the growth in test [7] and in test [8] were 56.9% and 81.7%, respectively.
Take `Cc1[nH]c(=O)[nH]c(=O)c1Br`: the growth in test [1] was 108%; in test [2] it was 108%; in test [3], 102%; in test [4] it was 102%; in test [5], 95.6%; in test [6], 106%. For the same compound, the growth in test [8] was 108%.
Regarding `NC(=O)c1cccc(-n2ccc3cc(NC(=O)c4ccc(N5CCOCC5)c(C(F)(F)F)c4)ccc32)n1`, the growth is 3.32% (active) in test [1]; 45.3% in test [2]; 71.3% in test [3]; 68.2% in test [4]; 57.1% in test [5]; 44.5% in test [6]. For the same compound, the results for the growth in test [7] and in test [8] were 79.8% and 33.3%, respectively.
As for `c1ccc([P+](c2ccccc2)(c2ccccc2)c2ccc3c4ccc([P+](c5ccccc5)(c5ccccc5)c5ccccc5)c5cccc(c6cccc2c63)c54)cc1`, the growth is 23.6% in test [1]; -1.26% (active) in test [2]; 3.29% (active) in test [3]; 10% in test [4]; 16.1% in test [5]; 8.67% (active) in test [6]. Further, the growth in test [8] was -9.19% (active).
For `O=S(=O)(NCCNc1nccc(-c2c(-c3ccc(F)c(O)c3)nc3occn23)n1)c1ccc(Cl)cc1`, the growth in test [1] was 92.3%; in test [2], 107%; in test [3], 38.6%; in test [4], 112%; in test [5] it was 71.6%; in test [6], 60.9%. Moreover, the growth in test [8] is 84%.
For the compound `COC(=O)Nc1nc2ccc(S(=O)c3ccccc3)cc2[nH]1` (configuration not stated), the growth in test [1] was 89.1%; in test [2], 77.9%; in test [3], -33.4% (active); in test [4] it was 27.2%; in test [5], 44.1%; in test [6], 39.4%. Besides, the growth is 74.1% in test [7] and 31.6% in test [8].
For the compound `O=C(CSC(=S)n1cnnc1)NC(=O)c1ccccc1`, the growth is 100% in test [1]; 102% in test [2]; 113% in test [3]; 103% in test [4]; 99.3% in test [5]; 112% in test [6]. Moreover, in test [8], the growth is 103%.
As for `c1ccc(-c2oc(-c3ccccc3)c(CN3CCCCC3)c2CN2CCCCC2)cc1`, the growth in test [1] is 8.84% (active); in test [2], 43.3%; in test [3], 31.7%; in test [4] it was 39.6%; in test [5] it was 11.7%; in test [6], 20.9%. Moreover, in test [8], the growth is 22%.
Consider `O=C1/C(=C/c2cccc(F)c2)CN(C(=O)C(Cl)Cl)C/C1=C\c1cccc(F)c1`, for which the growth in test [1] was -26.5% (active); in test [2], -81.1% (active); in test [3], -90.2% (active); in test [4], -63.2% (active); in test [6], -82.8% (active); in test [7] it was -86.5% (active). The growth in test [8] is -74.3% (active).
In the case of `CC1OC(n2c3ccccc3c3c4c(c5c6ccccc6[nH]c5c32)C(=O)N(CCN2CCCC2)C4=O)CC(O)C1O` (configuration not stated), the growth was 51.9% in test [1]; 65.6% in test [2]; 41.8% in test [3]; 17.7% in test [4]; 9.93% (active) in test [5]; 25.8% in test [6]. In addition, the growth in test [8] is 26.3%.

For the origin of these results see PubChem BioAssay (NCI).
